{"source": "PubChem BioAssay AID602399", "about": "(Sanford-Burnham Center for Chemical Genomics, 2012)", "note": "In all, about 360,000 compounds went through this assay and about 2,800 (0.78%) were called active. Only a selection was taken, and actives are over-represented in it overall. A number with no mark means an inactive call. Cut-off read from the data, not from the text of the source: active = inhibition above about 26%; inactive = the rest.", "data": [{"test_system": "Nicotinate-nucleotide adenylyltransferase NadD (Staphylococcus aureus N315)", "experiment": "S. aureus NadD enzyme activity blockers – biochemical, colorimetric, uHTS, primary screen (AID 602399)", "settings": "purified NadD enzyme, colorimetric absorbance read-out; at 20 µM; stronger effect = higher value", "values": [{"smiles": "COc1ccc(C2(CNC(=O)C(c3ccccc3)c3ccccc3)CCOCC2)cc1OC", "inhibition": "-2.03%"}, {"smiles": "COc1ccc(C(=O)N2CCCCC2c2cc(C(=O)Nc3ccc(F)c(Cl)c3)no2)cc1", "note": "(configuration not stated)", "inhibition": "2.01%"}, {"smiles": "S=c1[nH]nc(NCCc2ccccc2)s1", "inhibition": "6.24%"}, {"smiles": "O=C(C[C@H]1C/C=C\\C[C@@H](NC(=O)OCC2c3ccccc3-c3ccccc32)C(=O)O[C@@H](c2ccccc2)CNC1=O)N[C@H](CO)Cc1ccccc1", "inhibition": "10.3%"}, {"smiles": "CCn1c(=N)c(S(=O)(=O)c2ccc(F)cc2)cc2c(=O)n3ccccc3nc21", "inhibition": "7.46%"}, {"smiles": "CCOC(=O)N1CCN(S(=O)(=O)c2cc3c(cc2C)NC(=O)CO3)CC1", "inhibition": "6.26%"}, {"smiles": "O=C(CSc1nc2ccc(Nc3nc(N4CCOCC4)nc(N4CCOCC4)n3)cc2s1)NCc1ccco1", "inhibition": "8.01%"}, {"smiles": "c1ccc2c(c1)OC1OC2Oc2ccccc21", "inhibition": "-4.86%"}, {"smiles": "Cc1ccc(S(=O)(=O)N/N=C\\c2cc3c(cc2[N+](=O)[O-])OCO3)cc1", "inhibition": "-4.98%"}, {"smiles": "CN(C)S(=O)(=O)c1ccc(N/C=C(\\[N+](=O)[O-])S(=O)(=O)c2ccccc2)cc1", "inhibition": "-3.76%"}, {"smiles": "NNC(=O)c1ccc(COCC(F)(F)C(F)F)cc1", "inhibition": "0.345%"}, {"smiles": "COc1cccc(C(=O)NC(=O)Nc2nc(C)cc(C(F)(F)F)n2)c1", "inhibition": "1.69%"}, {"smiles": "COC(=O)/C=C\\C(=O)Nc1cccc([N+](=O)[O-])c1", "inhibition": "7.18%"}, {"smiles": "C[C@H]1CN([C@@H](C)CO)C(=O)c2cc(-c3ccccc3F)cnc2O[C@H]1CN(C)C(=O)C1CCOCC1", "inhibition": "-1.92%"}, {"smiles": "CS(=O)(=O)c1sc2nc(-c3ccccc3)cc(-c3ccccc3)c2c1N", "inhibition": "43.8% (active)"}, {"smiles": "CCc1ccc(C(=O)OCC(=O)NCC(F)(F)F)cc1", "inhibition": "-0.578%"}, {"smiles": "Nc1nonc1-n1nnc(C(=O)N/N=C/c2cc(Br)ccc2O)c1CSC1=NCCS1", "inhibition": "37.3% (active)"}, {"smiles": "COc1ccc(C)cc1NC(=O)c1cc(-c2ccccc2)nc2c1cnn2C(C)C", "inhibition": "-10.2%"}, {"smiles": "CC(C)Oc1ccc(/C=C(\\NC(=O)/C=C/c2ccco2)C(=O)NCCc2nc3ccccc3[nH]2)cc1", "inhibition": "40.3% (active)"}, {"smiles": "Cc1ccc(C(=O)COC(=O)CCN2C(=O)C3C4CCC(C4)C3C2=O)cc1C", "note": "(configuration not stated)", "inhibition": "4.2%"}, {"smiles": "COc1ccc(N2CCN(c3ccc([N+](=O)[O-])nc3)CC2)cc1", "inhibition": "1.06%"}, {"smiles": "COc1cc(OC)cc(C(=O)NNC(=O)Cc2cccs2)c1", "inhibition": "10.7%"}, {"smiles": "CCOC(=O)C1=CCC(c2ccc(F)cc2)N(S(=O)(=O)c2ccc(C)cc2)C1", "note": "(configuration not stated)", "inhibition": "-6.49%"}, {"smiles": "Cc1ccc(-n2c(C)cc(/C=N/Nc3ccc([N+](=O)[O-])cn3)c2C)c(C)c1", "inhibition": "44.4% (active)"}, {"smiles": "CCn1c(SCC(=O)N/N=C/C=C/c2ccccc2[N+](=O)[O-])nnc1-c1ccccc1", "inhibition": "5.92%"}, {"smiles": "Cc1ccc(C(=O)COC(=O)c2cccc(N3C(=O)c4c(C)nc5ccccc5c4C3=O)c2)cc1C", "inhibition": "29.7% (active)"}, {"smiles": "CSc1nnc2c(n1)OC(c1ccsc1)N(C(C)=O)c1ccccc1-2", "note": "(configuration not stated)", "inhibition": "-0.91%"}, {"smiles": "CCN(CC)c1ccc(NC(=O)CN2C(=O)NC3(CCc4ccccc43)C2=O)cc1", "note": "(configuration not stated)", "inhibition": "-4.85%"}, {"smiles": "O=C(CSc1ccccc1)Nc1cc(Cl)ccc1Oc1ccccc1", "inhibition": "6.26%"}, {"smiles": "COc1ccc(Cl)cc1C=CC=NNC(=O)c1ccncc1", "inhibition": "9.06%"}, {"smiles": "CN(C)c1ccc(-n2cccc2/C=C2/SC(=Nc3ccc(F)cc3)NC2=O)cc1", "inhibition": "24.9% (active)"}, {"smiles": "CC(=O)c1c(C)n([O-])c2ccccc2[n+]1=O", "inhibition": "4.16%"}, {"smiles": "COc1ccc(Cc2nnc(NC(=O)Cc3cccs3)s2)cc1", "inhibition": "32.5% (active)"}, {"smiles": "Cc1c(OC(C)C(=O)N[C@@H](Cc2ccccc2)C(=O)O)ccc2c3c(c(=O)oc12)CCCC3", "note": "(some centres not stated)", "inhibition": "3.9%"}, {"smiles": "CCOc1ccc(C(=O)NC2CCN(C(=O)Nc3ccccc3OC)CC2)cc1", "inhibition": "2.23%"}, {"smiles": "CCOc1ccc(S(=O)(=O)N(CC(=O)NCC(F)(F)F)Cc2ccco2)cc1", "inhibition": "-2.92%"}, {"smiles": "O=C1CC2(CC(c3ccc(Cl)cc3)=NO2)C(=O)N1c1ccccc1", "note": "(configuration not stated)", "inhibition": "-6.96%"}, {"smiles": "Cc1cc(NC(=O)COC(=O)/C=C/c2ccc(C)o2)no1", "inhibition": "-5.17%"}, {"smiles": "CCCc1cc(=S)n2c([nH]c3ccccc32)c1C#N", "inhibition": "11.9%"}, {"smiles": "N#CNC1=NCN(CCc2ccccc2)CN1", "inhibition": "3.37%"}, {"smiles": "O=C(CSc1nc(Nc2ccccc2)nc(N2CCOCC2)n1)Nc1cc(Cl)ccc1O", "inhibition": "37.7% (active)"}, {"smiles": "Cc1ccc(C(=O)N2CCCC(c3ccccc3)=N2)cc1", "inhibition": "-4.43%"}, {"smiles": "Cc1ccc(C(=O)NN(CCC#N)C2=NS(=O)(=O)c3ccccc32)cc1", "inhibition": "2.03%"}, {"smiles": "COc1ccc([N+](=O)[O-])cc1NCC(=O)c1ccc(C)cc1", "inhibition": "7.38%"}, {"smiles": "O=C(CSc1ncn[nH]1)Nc1nc(-c2cccc([N+](=O)[O-])c2)cs1", "inhibition": "-5.15%"}, {"smiles": "O=C(COC(=O)c1cccnc1Cl)Nc1ccc(S(=O)(=O)N2CCOCC2)cc1", "inhibition": "-4.21%"}, {"smiles": "CCn1cc(C(=O)NC2CCCCCC2)c(=O)c2cc(S(=O)(=O)N3CCCCC3)ccc21", "inhibition": "-1.8%"}, {"smiles": "COc1ccc(NC(=O)COc2ccc(C(=O)OCC(=O)N(C)C3CCS(=O)(=O)C3)cc2OC)cc1", "note": "(configuration not stated)", "inhibition": "-2.63%"}, {"smiles": "CCOC(=O)C1=C(C)c2ccccc2OC1C(=O)OCC", "note": "(configuration not stated)", "inhibition": "-1.62%"}, {"smiles": "CC(=O)c1c(C)[nH]c(C(=O)COC(=O)c2cccc(S(=O)(=O)N(C)c3ccccc3)c2)c1C", "inhibition": "-2.3%"}, {"smiles": "Cc1c(Cl)c([N+](=O)[O-])nn1Cc1ccc(C(=O)N/N=C\\c2cc(Cl)ccc2O)o1", "inhibition": "35.1% (active)"}, {"smiles": "CCCc1c(C(=O)Nc2ccc(F)cc2)cnn1-c1ccccc1", "inhibition": "-0.321%"}, {"smiles": "O=S(=O)(NN=C1CCCCCCC1)c1ccc(Br)cc1", "inhibition": "-0.0867%"}, {"smiles": "CCNc1nc(SCCOc2ccccc2)nc(N(C)C)n1", "inhibition": "-6.51%"}, {"smiles": "CCOC(OCC)c1ccc(/C=C\\c2nccc(N)n2)cc1", "inhibition": "-3.79%"}, {"smiles": "O=C(CCN1CCCCC1)N=Nc1c(O)[nH]c2ccccc12", "inhibition": "-5.32%"}, {"smiles": "CC(C)(C)C(=O)c1cnc(Nc2ccccc2)s1", "inhibition": "-4.48%"}, {"smiles": "O=C(Cc1csc(Nc2nc(=S)[nH]c3ccccc23)n1)NCCCN1CCN(c2cccc(Cl)c2)CC1", "inhibition": "43.9% (active)"}, {"smiles": "O=C1CC2(CCCC2)Oc2ccc(Cl)cc21", "inhibition": "-1.24%"}, {"smiles": "Cc1ccccc1NC(=O)c1ccc(COc2ccc3c(C)cc(=O)oc3c2)cc1", "inhibition": "1.94%"}, {"smiles": "C[C@@H]1CN([C@@H](C)CO)C(=O)c2cccc(NS(=O)(=O)c3ccc(F)cc3)c2O[C@H]1CN(C)C(=O)NC1CCCCC1", "inhibition": "4.79%"}, {"smiles": "O=C1c2cccc(OCC(=O)N3N=C(c4cccs4)CC3c3ccc(F)cc3)c2CCN1Cc1ccccc1", "note": "(configuration not stated)", "inhibition": "26.5%"}, {"smiles": "S=c1[nH]nc(-c2cccs2)n1/N=C/c1cn(-c2ccccc2)nc1-c1ccc(Cl)cc1", "inhibition": "32.6% (active)"}, {"smiles": "CC(=O)c1cccc(OCc2cc(C(=O)NC(C)Cc3cccnc3)no2)c1", "note": "(configuration not stated)", "inhibition": "-5.35%"}, {"smiles": "O=C(O)CCN(Cc1ccccc1)S(=O)(=O)c1c(Cl)cccc1Cl", "inhibition": "-4.97%"}, {"smiles": "Cn1c2ccccc2c(=O)c2c(=O)n(Cc3ccco3)c(COc3ccccc3)nc21", "inhibition": "42.5% (active)"}, {"smiles": "COc1ccccc1N(CC(=O)N1CCCCC1)S(=O)(=O)c1ccccc1", "inhibition": "0.503%"}, {"smiles": "Cc1ccc(NC(=O)N2CCC(c3nc4c(nnn4Cc4c(F)cccc4Cl)c(=O)[nH]3)CC2)cc1", "inhibition": "22.9%"}, {"smiles": "O=C(OCc1nnc(-c2ccccc2)o1)c1cc(=O)[nH]c2ccccc12", "inhibition": "-0.542%"}, {"smiles": "COc1ccc(C(=O)Nc2cccc(/C=C(/CCC(=O)O)c3nc4ccccc4s3)c2)cc1", "inhibition": "35.2% (active)"}, {"smiles": "CCOc1ccc(NC(=O)c2ccc(CSc3nnnn3C)cc2)cc1", "inhibition": "-3.76%"}, {"smiles": "CC(=O)NCCn1c(SCC(=O)Nc2ccc(C)cc2)nc2ccccc2c1=O", "inhibition": "-6.19%"}, {"smiles": "COc1ccc(NS(=O)(=O)c2ccc(NC(=S)NC(=O)/C=C/c3ccc(C)cc3)cc2)nn1", "inhibition": "52.5% (active)"}, {"smiles": "O=C(COC(=O)c1cc(S(=O)(=O)N2CCOCC2)ccc1F)NC1CC1", "inhibition": "-7.35%"}, {"smiles": "Cc1cc(C)c(-c2csc(NC(=O)CCCc3nc4ccccc4c(=O)[nH]3)n2)c(C)c1", "inhibition": "21.6%"}, {"smiles": "C#Cc1cc(N2CCN(C(=O)c3ccoc3)CC2)n2nc(-c3cccc(Cl)c3)cc2n1", "inhibition": "35.4% (active)"}, {"smiles": "O=c1[nH]c(CCl)nc2cc(-c3ccc(Cl)cc3)sc12", "inhibition": "1.98%"}, {"smiles": "CC1=NN(c2cccc(Cl)c2)C(=O)C12CC(C)=C(C)CS2", "note": "(configuration not stated)", "inhibition": "-3.46%"}, {"smiles": "C=CCOc1ccccc1NC(=O)CN1C(=O)CNC1=O", "inhibition": "-2.12%"}, {"smiles": "CC(C)C[C@@H](CO)N1CCN(Cc2ccc(O)cc2)CCC1=O", "inhibition": "4.79%"}, {"smiles": "Cc1ccc(Cl)cc1NC(=O)C1CCN(S(C)(=O)=O)CC1", "inhibition": "-1.83%"}, {"smiles": "CCOc1ccc(-c2cn(S(=O)(=O)c3cccc4nsnc34)nc2N)cc1", "inhibition": "-0.18%"}]}]}
